Data reported in PubChem BioAssay (NCI).
About 83,000 compounds went through this panel and 20% of them were active in at least one assay; those are over-represented in the sample as a whole.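 Percent growth is the endpoint: 0 to 100 indicates growth inhibition (40 means 60% inhibition), 0 means no net growth, and negative values indicate cell death.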 Activity calls are given as the source filed them. Rule for the calls: active = growth percent below 10; inactive = the rest.

tested on: HL-60(TB) leukemia; assay: NCI-60 one-dose screen, 48 h (100 = growth as untreated, 0 = no growth, -100 = all killed); details: 10 µM unless noted

Compound	growth
O=C(Cc1ccccc1)NNc1nc(Cl)nc(N2CCN(C(c3ccccc3)c3ccccc3)CC2)n1	58.2% (inactive)
N#CC(Cc1cccc2ccccc12)c1cc2ccccc2[nH]1 (stereo not given)	96.4% (inactive)
COc1ccc(C(=O)c2cc3c(N)c(C(=O)Nc4ccc(Cl)cc4)sc3nc2C)cc1	62.9% (inactive)
Oc1ccccc1C=Nc1ccc(N2CCN(c3ccccc3)CC2)cc1	54.6% (inactive)
Cc1noc(C)c1-c1ccc2nc(NC(=O)[C@H]3CCN(C#N)C3)cn2c1	95.9% (inactive)
COc1ccc(-c2[nH]c3ccccc3c2-c2ccc(OC)cc2)cc1	24.6% (inactive)
COc1cc(C2CC(c3ccccc3)=NN2C=O)ccc1Oc1nc2c(c(=O)n(C)c(=O)n2C)n1C (stereo not given)	101% (inactive)
COc1ccc(/C(C#N)=C/c2cccc(OC)c2OC)cc1	76.7% (inactive)
CS(=O)(=O)Nc1ccc(OCc2nnc(-c3ccc(Cl)cc3)o2)c(F)c1	115% (inactive)
COc1ccc(C(=O)OC2C(OC3C(O)COC(O[C@H]4C[C@H]5[C@@H]6CC=C7C[C@@H](O)CC[C@]7(C)[C@H]6CC[C@]5(C)[C@H]4[C@H](C)C(=O)CCC(C)C)C3OC(N)=O)OCC(O)C2O)cc1 (stereo not given in full)	-36.9% (active)
CCOC(=O)c1noc2c1CCc1cn(Cc3cc(OC)cc(OC)c3)cc1-2	77.1% (inactive)
S=C1SCC(c2ccccc2)S1 (stereo not given)	108% (inactive)
COc1cc(NC(=O)c2cc3ccccc3cc2O)c(OC)cc1Cl	-29.2% (active)
O=C(Nc1ccc([N+](=O)[O-])cc1)C(=O)Nc1ccc([N+](=O)[O-])cc1	118% (inactive)
Cc1nc2ccccc2c(/C=C/c2ccc(F)cc2)c1C(=O)/C=C/c1ccccc1	7.37% (active)
CS(=O)(=O)Nc1cc(-c2ccc3ncnc(Nc4ccc5c(cnn5Cc5ccc(F)cc5)c4)c3c2)cnc1Cl	23% (inactive)
COC1C/C(=N\O)C2OC(c3ccccc3)OCC2O1 (stereo not given)	101% (inactive)
Cc1ccc(-c2nc([P+](c3ccccc3)(c3ccccc3)c3ccccc3)c(S(=O)(=O)c3ccc(C)cc3)o2)cc1	-14.4% (active)
O=c1c2c(=NCCN3CCCC3)cc3c(=O)n(CCCN4CCOCC4)c(=O)c4c(-c5ccc(CN6CCCC6)cc5)cc(c(O)n1CCCN1CCOCC1)c2c4-3	-36.5% (active)
O=C1/C(=C/c2ccccc2)COc2ccc(O)cc21	33.9% (inactive)

Compound	growth
COCCn1cc(-c2csc(-c3c[nH]c4ccccc34)n2)c2cccnc21	14.1% (inactive)
[O-][n+]1ccccc1CCN(O)CCc1cccc[n+]1[O-]	74.2% (inactive)
S=C(c1ccccc1)N1CCN(c2cccc(Cl)c2)CC1	90.5% (inactive)
O=C(Nc1ccc(-n2cc(-c3ccncc3)c(-c3ccc(Cl)c(O)c3)n2)cc1)c1cc(Cl)cc(Cl)c1	8.45% (active)
C[C@]12CC[C@@H]3c4cc(OC(F)F)c(O)cc4CC[C@H]3[C@@H]1CC[C@@H]2OS(N)(=O)=O	7.66% (active)
Cc1ccc(-c2nc(/C=C3/C(=O)Nc4ccc(F)cc43)c3ccccn23)cc1	110% (inactive)
O=c1c2cc(Br)cc(Br)c2nc(-c2ccc(Cl)cc2)n1/N=C\c1ccccc1F	82% (inactive)
COc1ccc(C(=O)Cn2cnc3c(Nc4cc(C(=O)Nc5ccc(N6CCN(CCO)CC6)cc5)ccc4C)ncnc32)cc1	83.6% (inactive)
Nc1nc2ccc(CNc3ccc(C(=O)NC(CC(=O)O)C(=O)O)cc3)cc2c(=O)[nH]1 (stereo not given)	4.48% (active)
C=C1CCC2C(C)(CO)C(O)CCC2(C)C1C/C=C1/C(=O)OCC1Oc1ccccc1C (stereo not given)	57.4% (inactive)
COc1ccc(CCn2cncc2-c2c[nH]c3ccccc23)cc1	93.5% (inactive)
Cc1ccc(C(=Nc2ccccc2)N=P(c2ccccc2)(c2ccccc2)c2ccccc2)cc1	-4.41% (active)
N#Cc1ncc(-c2cc(F)ccc2F)c(NC2CCCCCC2)n1	86.9% (inactive)
COc1ccc(/C=C2\CCCC3=C2N=C2SC(C)=NN2C3c2ccc(OC)c(OC)c2)cc1OC (stereo not given)	-14.5% (active)
COc1ccc(C2Nc3ccccc3-n3cccc32)cc1 (stereo not given)	113% (inactive)
COc1cc(COC(=O)CCCCC[P+](c2ccccc2)(c2ccccc2)c2ccccc2)c(OC)c2c1OCO2	-9.81% (active)
CCOC(=O)/C=C1\S/C(=N\Nc2cc(=O)[nH]c3ccccc23)N(c2ccccc2)C1=O	99.1% (inactive)
COc1cc(/C=C/C(=O)c2ccc(F)cc2)ccc1OCCCCCOc1cc2c(cc1OC)C(=O)N1CCCC1C=N2 (stereo not given)	-37.2% (active)
COc1cc(C2=N/C(=C\c3cc4ccccc4nc3Oc3ccccc3)C(=O)N2C(=N)N)cc(OC)c1OC	77.2% (inactive)
CCn1c(Cc2ccccc2Nc2c(Cl)cccc2Cl)nnc1SCC(=O)NN1C(=O)/C(=C/c2cccc(OC)c2OC)SC1=S	97.5% (inactive)
